Assay results published in PubChem BioAssay (EPA / NIEHS).
Results filed as inconclusive are left out. Activity calls are given as the source filed them. How the source made its calls: active means hit-call score of the fitted dose curve at least 0.9, where 1 is the maximum; inconclusive means response in the unintended direction; inactive means score below 0.9.

What was measured:
[1] = Tanguay_ZF_120hpf_JAW_legacy: (Legacy) Oregon State University Tanguay Lab 120 Hour Post-fertilization zebrafish Assay for Jaw Malformation (AID 2283638)
Summary of the method: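 Dechorionated Tropical 5D wild-type zebrafish embryos, one per well, exposed statically from 6 hpf to 120 hpf at 28C in 0.64% DMSO. Jaw malformation was scored by brightfield microscopy as present or absent. It was not scored in dead embryos.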

[2] = Tanguay_ZF_120hpf_OTIC_legacy: (Legacy) Oregon State University Tanguay Lab 120 Hour Post-fertilization zebrafish Assay for Otic Vesicle Malformation (AID 2283639)
Summary of the method: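 Wild-type zebrafish larvae, whole-embryo exposure from early stage to 120 hpf at 28C. Binary brightfield scoring of otic vesicle morphology, fitted in the positive direction against the DMSO baseline.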

[3] = Tanguay_ZF_120hpf_PE_legacy: (Legacy) Oregon State University Tanguay Lab 120 Hour Post-fertilization zebrafish Assay for Pericardial Edema (AID 2283640)
Summary of the method: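 Tropical 5D wild-type zebrafish embryos were statically exposed until 120 hpf at 28C, with 0.64% DMSO final. Pericardial edema was scored by brightfield as present or absent; endpoints were not scored in dead embryos.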

[4] = Tanguay_ZF_120hpf_PIG_legacy: (Legacy) Oregon State University Tanguay Lab 120 Hour Post-fertilization zebrafish Assay for Pigmentation Malformation (AID 2283650)
Summary of the method: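 Endpoint is incidence of abnormal pigmentation at 120 hpf in dechorionated 5D zebrafish exposed singly from 6 hpf at 28C, DMSO vehicle at 0.64%. Embryos dying by 24 or 120 hpf are excluded from scoring.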

[5] = Tanguay_ZF_120hpf_CIRC_legacy: (Legacy) Oregon State University Tanguay Lab 120 Hour Post-fertilization zebrafish Assay for Circulatory Malformation (AID 2283651)
Summary of the method: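 Binary circulatory-malformation call at 120 hpf via brightfield imaging, relative to DMSO controls. Embryos (5D strain, chorion removed) received static, light-shielded exposure at 28C.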

[6] = Tanguay_ZF_120hpf_BRAI_legacy: (Legacy) Oregon State University Tanguay Lab 120 Hour Post-fertilization zebrafish Assay for Brain Malformation (AID 2283641)
Summary of the method: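 Tropical 5D wild-type zebrafish embryos exposed statically until 120 hpf at 28C, 0.64% DMSO final, sealed and dark. Brain malformation scored present/absent by brightfield at 120 hpf; dead embryos excluded. Trimethyltin chloride 5uM positive control.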

[7] = Tanguay_ZF_120hpf_SOMI_legacy: (Legacy) Oregon State University Tanguay Lab 120 Hour Post-fertilization zebrafish Assay for Somite Malformation (AID 2283647)
Summary of the method: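 Dechorionated Tropical 5D wild-type zebrafish embryos, one per well from 6 hpf, statically exposed at 28C to 120 hpf in 0.64% DMSO; somite malformation scored present/absent by brightfield; trimethyltin 5 uM positive control; dead embryos not scored.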

[8] = Tanguay_ZF_120hpf_PFIN_legacy: (Legacy) Oregon State University Tanguay Lab 120 Hour Post-fertilization zebrafish Assay for Pectoral Fin Malformation (AID 2283648);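 further: each larva judged yes or no for fin defect by brightfield with dead larvae skipped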
Summary of the method: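 Scoring of pectoral fin malformation was binary, made at 120 hpf on larvae exposed statically from 6 hpf after enzymatic chorion removal. Activity was fitted upward relative to DMSO controls at 0.64% (vol/vol).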

[9] = Tanguay_ZF_120hpf_CFIN_legacy: (Legacy) Oregon State University Tanguay Lab 120 Hour Post-fertilization zebrafish Assay for Caudal Fin Malformation (AID 2283649)
Summary of the method: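 Dechorionated Tropical 5D wild-type embryos, one per well from 6 hpf, static exposure to 120 hpf at 28C in 0.64% DMSO. Caudal fin malformation scored by brightfield as present/absent; not scored in dead embryos.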

Measured: outcome

CN(C)c1ccc(N=NS(=O)(=O)O)cc1
inactive: [1] | [2] | [3] | [4] | [5]

COc1ccc2sc(C(=O)Nc3nnn[nH]3)c(OC(C)C)c2c1
not listed: [3] | [4]
inactive: all other assays above

O=C(O)c1cc(N=Nc2ccc(S(=O)(=O)Nc3ccccn3)cc2)ccc1O
not listed: [5] | [6] | [8]
inactive: all other assays above

CCOC(=O)c1ccc(C2CCC(NC[C@H](O)COc3ccc(O)c(NS(C)(=O)=O)c3)CC2)cc1 (stereo partly specified)
inactive: [2] | [3] | [6] | [8] | [9]

O=C1CCC(N2C(=O)c3ccccc3C2=O)C(=O)N1 (stereo unspecified)
inactive: [2] | [9] | [4] | [5]

O=C(O)CC(O)C(=O)O (stereo unspecified)
not listed: [2] | [7] | [8]
inactive: all other assays above

CC(C)=CCCC(C)CCO (stereo unspecified)
not listed: [1]
inactive: all other assays above

Nc1nc2ncc(CNc3ccc(C(=O)N[C@@H](CCC(=O)O)C(=O)O)cc3)nc2c(=O)[nH]1
not listed: [6] | [7] | [8]
inactive: all other assays above

CNS(=O)(=O)c1cc(C(=O)N2CCC(CCN3C4CCC3CC(n3c(C)nc5ccccc53)C4)(c3cccc(F)c3)CC2)c(Cl)cc1F (stereo unspecified)
inactive: [1] | [2] | [3] | [6] | [4]

CC(O)CN(CCN(CC(C)O)CC(C)O)CC(C)O (stereo unspecified)
not listed: [1]
inactive: all other assays above

CC1=CC(=O)CC(C)(C)C1
not listed: [1] | [7] | [8]
inactive: all other assays above

COc1ccc(/C=C/S(=O)(=O)NC(=O)c2ccc(C)cc2Cl)cc1
not listed: [4] | [7] | [8]
inactive: all other assays above

COC(=O)CC(=O)OC
inactive: [1] | [2] | [6] | [7] | [5]

CC[C@H]1CC[C@H](NCc2cc3c(cc2OC)[C@H]2C[C@H]2C(=O)N3C)[C@H](c2ccccc2)N1
not listed: [5] | [6] | [7]
inactive: all other assays above

Nc1cccc(N)c1
inactive: [1] | [2] | [3] | [7] | [4]

Cc1ccc(S(=O)(=O)O)cc1C
inactive: [1] | [2] | [6] | [9] | [5]

CCOCCO
inactive: [3] | [6] | [9] | [4] | [5]

Cc1[nH]cnc1C[C@H]1CCc2c(C)c3ccccc3n2C1=O
not listed: [2] | [8]
inactive: all other assays above

COC(=O)c1c(Cl)c(Cl)c(C(=O)OC)c(Cl)c1Cl
not listed: [4] | [7] | [8]
inactive: all other assays above

CCc1cc(SCc2sc(-c3ccc(C(F)(F)F)cc3)nc2CN2CCN(c3ccc(OC)cc3)CC2)ccc1OCC(=O)O
not listed: [2] | [8]
inactive: all other assays above

COCCOCCOCCOC
not listed: [2] | [5] | [7]
inactive: all other assays above

CC[C@H](C)C(=O)O[C@H]1C[C@@H](C)C=C2C=C[C@H](C)[C@H](CC[C@@H]3C[C@@H](O)CC(=O)O3)[C@H]21
not listed: [6] | [7] | [8]
inactive: all other assays above

Clc1nc(Cl)c(Cl)c(Cl)c1Cl
not listed: [3]
inactive: all other assays above

O=C(O)CCN(C1(C(=O)NO)CCCC1)S(=O)(=O)c1ccc(Oc2ccc(F)cc2)cc1
not listed: [2] | [3] | [4]
inactive: all other assays above

C=CCCCCCCCCC(=O)O
not listed: [2] | [7]
inactive: all other assays above
